Assay results taken from PubChem BioAssay (Tox21).
Results filed as inconclusive are left out. Active and inactive are the calls of the source. Calls come from the whole dose curve; as a rule, active = well fitted curve in the direction sought with a large enough effect in the repeat runs; inconclusive = weak or mixed curves; inactive = no such curve, though single readings can be large; an effect the other way counts as inactive or inconclusive.

Key:
[1] = qHTS RealTime-Glo MT Cell Viability Assay in HepG2 cells - 24 hour (AID 1224867); note: nearly all actives have a fitted effect of over 50% in size
Summary of the method: (§1)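 qHTS, HepG2, 600 cells/well, RealTime-Glo (NanoLuc + prosubstrate) added with cells; 5 h preincubation; DMSO compound addition; 37 C; luminescence at 0/8/16/24/32/40 h.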

[2] = qHTS RealTime-Glo MT Cell Viability Assay in HEK293 cells - 32 hour (AID 1224868); note: top concentration of the series differs between compounds; nearly all actives have a fitted effect of over 50% in size
Summary of the method: (§2)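 Assay medium contained NanoLuc luciferase plus cell-permeant prosubstrate, added with HEK293 cells at 600 cells/well. After 5 h at 37 C/5% CO2 compounds were added; plates stayed at 37 C for 40 h with serial luminescence reads.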

[3] = A CellTox Green Cytotoxicity Assay to monitor cytotoxicity in HEK293 cells - 0 hour (AID 1224869); note: nearly all actives have a fitted effect of over 50% in size
Summary of the method: (§3)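 Real-time, in one plate: 600 HEK293 cells/well with dead-cell DNA dye, pinned compound after 5 h, 37 C incubation over 40 h; viable cells give no appreciable fluorescence.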

[4] = qHTS RealTime-Glo MT Cell Viability Assay in HepG2 cells - 40 hour (AID 1224870); note: nearly all actives have a fitted effect of over 50% in size
Summary of the method: (§4)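 HepG2 cells (600/well) mixed with RealTime-Glo MT reagent, settled 5 h at 37 C/5% CO2 before compound addition. Nonlytic NanoLuc luminescence from viable-cell prosubstrate reduction read repeatedly during 40 h treatment at 37 C.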

[5] = A CellTox Green Cytotoxicity Assay to monitor cytotoxicity in HEK293 cells - 40 hour (AID 1224871); note: nearly all actives have a fitted effect of over 45% in size
Summary of the method: as §3

[6] = qHTS RealTime-Glo MT Cell Viability Assay in HEK293 cells - 16 hour (AID 1224872)
Summary of the method: as §2

[7] = qHTS RealTime-Glo MT Cell Viability Assay in HepG2 cells - 8 hour (AID 1224873); note: nearly all actives have a fitted effect of over 55% in size
Summary of the method: as §4

[8] = qHTS RealTime-Glo MT Cell Viability Assay in HEK293 cells - 40 hour (AID 1224874); conditions: RealTime-Glo luminescence; max response: hits give low values; note: nearly all actives have a fitted effect of over 50% in size
Summary of the method: (§5)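 Kinetic, non-lysing viability readout. Seed HEK293 (600/well) with reagent, incubate 5 h at 37 C/5% CO2, pin 23 nL compound in DMSO, incubate at 37 C, read luminescence at 0, 8, 16, 24, 32, 40 h.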

[9] = A CellTox Green Cytotoxicity Assay to monitor cytotoxicity in HEK293 cells - 24 hour (AID 1224875); note: series mostly up to about 77 µM; nearly all actives have a fitted effect of over 45% in size
Summary of the method: as §3

[10] = A CellTox Green Cytotoxicity Assay to monitor cytotoxicity in HepG2 cells - 16 hour (AID 1224876); note: nearly all actives have a fitted effect of over 45% in size
Summary of the method: (§6)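 Cytotoxicity was tracked as dead-cell DNA fluorescence in HepG2 cells treated with test compounds at 37 C; each time-point value comes from one kinetic series spanning 0, 8, 16, 24, 32 and 40 h.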

[11] = qHTS RealTime-Glo MT Cell Viability Assay in HepG2 cells - 32 hour (AID 1224877); note: nearly all actives have a fitted effect of over 55% in size
Summary of the method: as §1

[12] = A CellTox Green Cytotoxicity Assay to monitor cytotoxicity in HepG2 cells - 24 hour (AID 1224878); note: nearly all actives have a fitted effect of over 45% in size
Summary of the method: as §6

[13] = A CellTox Green Cytotoxicity Assay to monitor cytotoxicity in HepG2 cells - 40 hour (AID 1224879); note: nearly all actives have a fitted effect of over 40% in size
Summary of the method: as §6

[14] = qHTS RealTime-Glo MT Cell Viability Assay in HEK293 cells - 0 hour (AID 1224880)
Summary of the method: as §5

[15] = A CellTox Green Cytotoxicity Assay to monitor cytotoxicity in HEK293 cells - 32 hour (AID 1224881); note: nearly all actives have a fitted effect of over 40% in size
Summary of the method: as §3

[16] = A CellTox Green Cytotoxicity Assay to monitor cytotoxicity in HepG2 cells - 0 hour (AID 1224882); note: nearly all actives have a fitted effect of over 35% in size
Summary of the method: as §6

[17] = A CellTox Green Cytotoxicity Assay to monitor cytotoxicity in HepG2 cells - 32 hour (AID 1224883); note: nearly all actives have a fitted effect of over 50% in size
Summary of the method: as §6

[18] = A CellTox Green Cytotoxicity Assay to monitor cytotoxicity in HEK293 cells - 8 hour (AID 1224884); note: nearly all actives have a fitted effect of over 35% in size
Summary of the method: as §3

[19] = qHTS RealTime-Glo MT Cell Viability Assay in HepG2 cells - 16 hour (AID 1224885); note: nearly all actives have a fitted effect of over 50% in size
Summary of the method: as §1

[20] = qHTS RealTime-Glo MT Cell Viability Assay in HEK293 cells - 24 hour (AID 1224886)
Summary of the method: as §2
% is set by controls: 0 for no effect and ±100 for the full control effect.

O=C(Nc1cccc(C2=NCCN2)c1)Nc1cccc(C2=NCCN2)c1
inactive: activity change, negative = cytotoxicity [1] 1.81% [at 15.8 µM] | activity change, negative = cytotoxic [2] -5.26% [at 15.8 µM] | cytotoxicity [3] -3.81% [at 15.8 µM] | activity change, negative = cytotoxic [4] 2.87% [at 15.8 µM] | cytotoxicity increase [5] -2.61% [at 15.8 µM] | activity change, negative = cytotoxicity [6] -0.101% [at 15.8 µM] | viability change, negative = cytotoxic [7] 1.42% [at 15.8 µM] | max response [8] -2.84% | activity change [9] -4.45% [at 15.8 µM, hits give high values] | cytotoxicity increase [10] -11.3% [at 15.8 µM] | activity change, negative = cytotoxic [11] 2.71% [at 15.8 µM] | cytotoxicity [12] -8.34% [at 15.8 µM] | cytotoxicity increase [13] -7.03% [at 15.8 µM] | activity change, negative = cytotoxicity [14] -5.15% [at 15.8 µM] | cytotoxicity increase [15] -2.02% [at 15.8 µM] | cytotoxicity [16] -0.131% [at 15.8 µM] | cytotoxicity increase [17] -8.68% [at 15.8 µM] | cytotoxicity increase [18] -6.06% [at 15.8 µM] | activity change, negative = cytotoxic [19] 0.713% [at 15.8 µM] | activity change, negative = cytotoxicity [20] -1.62% [at 15.8 µM]

COc1cc(C=O)ccc1OC(=O)C(C)C
inactive: outcome [1] | Potency [2] | Potency [3] | outcome [4] | Potency [5] | Potency [6] | outcome [7] | max response [8] -2% | Potency [9] | Potency [10] | outcome [11] | Potency [12] | Potency [13] | outcome [14] | Potency [15] | Potency [16] | Potency [17] | Potency [18] | outcome [19] | Potency [20]

C=CCOc1c(Br)cc(C(C)(C)c2cc(Br)c(OCC=C)c(Br)c2)cc1Br
inactive: outcome [1] | Potency [2] | Potency [3] | outcome [4] | Potency [5] | Potency [6] | outcome [7] | max response [8] 14.4% | Potency [9] | Potency [10] | outcome [11] | Potency [12] | Potency [13] | outcome [14] | Potency [15] | Potency [16] | Potency [17] | Potency [18] | outcome [19] | Potency [20]

F[Si-2](F)(F)(F)(F)F
inactive: outcome [1] | Potency [2] | Potency [3] | outcome [4] | Potency [5] | Potency [6] | outcome [7] | max response [8] -1.11% | Potency [9] | Potency [10] | outcome [11] | Potency [12] | Potency [13] | outcome [14] | Potency [16] | Potency [17] | Potency [18] | outcome [19] | Potency [20]

Cc1nc([N+](=O)[O-])cn1-c1ccc([N+](=O)[O-])cc1
inactive: outcome [1] | Potency [2] | Potency [3] | outcome [4] | Potency [5] | Potency [6] | outcome [7] | max response [8] 4.25% | Potency [9] | Potency [10] | outcome [11] | Potency [12] | Potency [13] | outcome [14] | Potency [15] | Potency [16] | Potency [17] | Potency [18] | outcome [19] | Potency [20]

O=C(O)CCNC(=O)c1ccccc1
inactive: outcome [1] | Potency [2] | Potency [3] | outcome [4] | Potency [5] | Potency [6] | outcome [7] | max response [8] -0.231% | Potency [9] | Potency [10] | outcome [11] | Potency [12] | Potency [13] | outcome [14] | Potency [15] | Potency [16] | Potency [17] | Potency [18] | outcome [19] | Potency [20]

COc1cc2c(Nc3ccc(Br)cc3F)ncnc2cc1OCC1CCN(C)CC1
inactive: outcome [1] | Potency [2] | Potency [3] | outcome [4] | Potency [5] | Potency [6] | outcome [7] | max response [8] 6.99% | Potency [9] | Potency [10] | outcome [11] | Potency [12] | Potency [13] | outcome [14] | Potency [15] | Potency [16] | Potency [17] | outcome [19] | Potency [20]

NS(=O)(=O)c1cc2c(cc1Cl)NC(C(Cl)Cl)NS2(=O)=O (centres undefined)
inactive: outcome [1] | Potency [2] | Potency [3] | outcome [4] | Potency [5] | Potency [6] | outcome [7] | max response [8] 2.25% | Potency [9] | Potency [10] | outcome [11] | Potency [12] | Potency [13] | outcome [14] | Potency [16] | Potency [17] | Potency [18] | outcome [19] | Potency [20]

CC(C)(CO)[C@@H](O)C(=O)NCCCO
inactive: outcome [1] | Potency [2] | Potency [3] | outcome [4] | Potency [5] | Potency [6] | outcome [7] | max response [8] 4% | Potency [9] | Potency [10] | outcome [11] | Potency [12] | Potency [13] | outcome [14] | Potency [15] | Potency [16] | Potency [17] | Potency [18] | outcome [19] | Potency [20]

O=C1CC[C@H](C(=O)N2CCCCC2)N1
inactive: outcome [1] | Potency [2] | Potency [3] | outcome [4] | Potency [5] | Potency [6] | outcome [7] | max response [8] -2.81% | Potency [9] | Potency [10] | outcome [11] | Potency [12] | Potency [13] | outcome [14] | Potency [16] | Potency [17] | Potency [18] | outcome [19] | Potency [20]

Cc1cccc(Nc2ccncc2S(=O)(=O)NC(=O)NC(C)C)c1
inactive: outcome [1] | Potency [2] | Potency [3] | outcome [4] | Potency [5] | Potency [6] | outcome [7] | max response [8] -1.39% | Potency [9] | Potency [10] | outcome [11] | Potency [12] | Potency [13] | outcome [14] | Potency [15] | Potency [16] | Potency [17] | outcome [19] | Potency [20]

Nc1ccnc(=O)[nH]1
inactive: outcome [1] | Potency [2] | Potency [3] | outcome [4] | Potency [5] | Potency [6] | outcome [7] | max response [8] 4.83% | Potency [9] | Potency [10] | outcome [11] | Potency [12] | Potency [13] | outcome [14] | Potency [15] | Potency [16] | Potency [17] | outcome [19] | Potency [20]
